# Screens: PubChem, National Center for Advancing Translational Sciences (NCATS)
# ELG1 repair inh: qHTS screen for small molecules that inhibit ELG1-dependent DNA repair in human embryonic kidney (HEK293T) cells expressing luciferase-tagged ELG1; HEK293T ELG1-luciferase reporter, luminescence, 16 h; DNA damage induced by 5-fluorouridine; 330,000 compounds, 2.3% hits; AID 504467, 2011; Potency, µM (top dose mostly 46.1 µM), for inactives: top-dose activity change, negative = inhibition, usual class: inhibitors; further: on the % scale 0 is the no-effect control and ±100 the full control effect; nearly all actives have a fitted effect of over 55% in size
#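 Overnight (16 hr) co-exposure of 2,000 cells/well to 5-fluorouridine and compound at 37 °C preceded detection. Luciferase was quantified via ONE-Glo luminescence; loss of signal denotes inhibition.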
# KB-V1 cytotox: qHTS assay for MDR1-selective chemotherapeutics: Primary screen using the drug-selected MDR subline cells KB-V1 | KB-V1 MDR cells viability, CellTiter-Glo, 72 h | Potency, µM (titrated, usually from 46.1 µM), most hits filed as cytotoxic | 400,000 compounds, 3.4% hits | AID 1347076, 2019; further: on the % scale 0 is the no-effect control and ±100 the full control effect; nearly all actives have a fitted effect of over 60% in size
#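 Readout: CellTiter-Glo luminescence, 10 min after addition. Cells: KB-V1 MDR subline, 72 h at 37 degrees C with compound. Analysis: corrected, normalized data fitted to concentration-effect curves.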
# KB-3-1 cytotox: qHTS assay for MDR1-selective chemotherapeutics: Primary screen using the parental adenocarcinoma cell KB-3-1 | KB-3-1 viability, CellTiter-Glo ATP luminescence, 72 h | Potency, µM (doses to about 46.1 µM), actives largely listed as cytotoxic | 400,000 compounds, 1.4% hits | AID 1347075, 2019; further: on the % scale 0 is the no-effect control and ±100 the full control effect; nearly all actives have a fitted effect of over 60% in size
#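 Cells are dispensed, compounds pinned in, plates held at 37 °C for 72 h, then CellTiter-Glo is added and luminescence read after 10 minutes. Cell line: parental KB-3-1 in phenol-red-free DMEM, 10% FBS.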
# SW480 rerep: A quantitative high throughput screen for small molecules that induce DNA re-replication in SW480 colon adenocarcinoma cells. SW480 DNA re-replication, Hoechst DNA content imaging, 48 h. Potency, µM (doses to about 46.1 µM), for the others: at the highest dose re-replication activation, hits mostly activators. 340,000 compounds, 1.8% hits. AID 624297, 2012; further: % of control where 0% means no effect; nearly all actives have a fitted effect of over 55% in size
#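 Treated cells incubate 48 hr (37 C, 5% CO2), are stained 40 min with Hoechst, and nuclear fluorescence is enumerated; a rise in nuclei with high DNA signal marks re-replication.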
# MCF10A rereplic: A quantitative high throughput screen for small molecules that induce DNA re-replication in MCF 10a normal breast cells | Potency, µM (titrated, usually from 46.1 µM), inactives show at the top dose activity, positive = re-replication, actives largely listed as activators | 350,000 compounds, 2.9% hits | MCF 10A DNA re-replication, Hoechst nuclear intensity, 48 h | AID 624296, 2012; further: % of control where 0% means no effect; nearly all actives have a fitted effect of over 50% in size
# * hit, by the source's call; i = inactive; ? = inconclusive; · = no result shown; ! = a repeat was not active. Hits are enriched below; roughly 8.1% of the tested compounds scored in any of these assays. The call rests on the fitted dose curve; in most records, active means well fitted curve in the direction sought with a large enough effect; inconclusive means small, poorly fitted or top-dose-only effect, or another doubt; inactive means no such curve, though single readings can be large; an effect the other way counts as inactive or inconclusive. Potency means the concentration at half of the fitted maximal effect.
SMILES,ELG1 repair inh,KB-V1 cytotox,KB-3-1 cytotox,SW480 rerep,MCF10A rereplic
CC(C)(C)OC(=O)N[C@@H](Cc1ccccc1)c1nnc(SCC(=O)c2ccc(Cl)cc2)o1,?,16µM*,i,?,?
CCCc1c(C(=O)N/N=C(\C)c2ccc(O)cc2)nnn1-c1nonc1N,5%,?,i,-4%,?
CCOC(=O)c1cc2c(=O)n3cccc(C)c3nc2n(CC(C)C)c1=NC(=O)c1ccco1,13%,i,i,?,?
COc1cccc2c1OCC(CN1CCN(Cc3ccccc3)C(CCO)C1)=C2 (stereo not given),-9%,?,?,23%,-1%
Cc1cc(NC(=O)c2c(C)noc2C)no1,0%,i,i,?,16µM*
CC(C)(C)c1ccc(NC(=O)CSc2nnc3scc(-c4ccccc4)n23)cc1,·,?,i,·,·
Cc1nn(-c2ccc(Cl)cc2)c(=O)c2ccccc12,?,i,i,-12%,-5%
O=c1cnnc(N/N=C/c2ccc3c(c2)OCO3)[nH]1,23%,7.3µM*,?,3%,-2%
O=C(N/N=C/c1cccnc1)c1ccccc1Cl,?,?,i,-23%,0%
Cc1ccccc1-c1noc(N)c1C#N,5%,?,i,5.2µM*,16µM*
CC(C)(C)C1CCc2onc(C(=O)NC3CCCC3)c2C1 (stereo not given),2%,16µM*,?,5%,?
CC(C)[C@@H]1Cc2[nH]c(=O)[nH]c(=O)c2[C@H](C)O1,·,18µM*,?,·,·
CC(=O)N1c2ccc(S(=O)(=O)N3CCC(C(=O)N4CCN(c5ccccc5F)CC4)CC3)cc2CC1C (stereo not given),21µM*,i,i,3%,17%
O=C(Nc1ccccc1N1CCCC1)c1cc(Cl)ccc1Cl,2%,i,i,7%,17%
Cc1ccc(C(=O)CCC(=O)Nc2ccc(Cl)c(S(=O)(=O)Nc3cccc(Cl)c3)c2)cc1,-11%,16µM*,i,-5%,5%
CC(C)(C)C(=O)Nc1ccc2c(c1)OCCOCCOc1cc(NC(=O)C(C)(C)C)ccc1OCCOCCO2,7.3µM*,?,?,2%,-12%
C/C(=N/NC(=O)Cc1cccc2ccccc12)c1cccs1,2%,?,i,1%,3%
COc1ccccc1C(=O)NCCC(=O)N1CCN(S(=O)(=O)c2ccc(Cl)cc2)CC1,-2%,i,i,-23%,-4%
COc1cc([N+](=O)[O-])cc(/C=N/NC(=O)C(C)Nc2cccc(C)c2)c1O (stereo not given),-6%,?,?,·,?
CCc1nc(SCC(=O)N2CCC(C)CC2)c2c(=O)n(C)c(=O)n(C)c2n1,21µM*,?,i,-17%,17%
Cc1ccc(NC(=O)Cc2ccccc2F)cc1S(=O)(=O)N1CCCCCC1,12µM*,i,?,-3%,17%
Cc1ncc(CN2CCCC(C(=O)Nc3ccc(-c4ccco4)cc3)C2)cn1 (stereo not given),6%,i,i,?,2%
CC(C)(C)C1CCc2c(sc(NC(=O)C3CCCO3)c2C(N)=O)C1 (stereo not given),12%,i,i,?,18µM*
Cc1ccc(NC(=O)c2ccc(Cl)c(S(=O)(=O)N3CCCCC3)c2)nc1,0%,?,i,-25%,17%
O=C(NCc1ccc(F)cc1)c1cc2c(=O)n3ccccc3nc2s1,·,i,i,·,·
SMILES,ELG1 repair inh,KB-V1 cytotox,KB-3-1 cytotox,SW480 rerep,MCF10A rereplic
CC1(C)CC1C(=O)Nc1ccc([N+](=O)[O-])cc1Br (stereo not given),?,i,i,2%,0%
O=C(Nc1cccc(O)c1)c1noc2c1CCc1ccccc1-2,?,23µM*!,i,3%,-1%
COc1ccc(NC(C)C(=O)Nc2ccc(C#N)cc2)cc1Cl (stereo not given),?,21µM*,i,-9%,7%
CCC(C)(C)NC(=O)C(c1ccccc1F)N(Cc1ccco1)C(=O)c1csnn1 (stereo not given),13%,18µM*,i,1%,11%
COc1cc([N+](=O)[O-])ccc1NC(=O)NCC1CCN(Cc2ccc(Cl)cc2)CC1,23µM*,i,?,?,9%
COc1ccc(-c2cc(NC=O)c3ncc(-c4cccc(OC)c4)n3c2)cc1,·,7.3µM*,6.5µM*,·,·
CCN(CC)S(=O)(=O)c1ccc(N2CCCC2)c(NC(=O)c2c(-c3ccccc3)noc2C)c1,?,i,i,9%,-2%
Cc1cc(C)c(NC(=O)CNC(=O)c2cc([N+](=O)[O-])ccc2N2CCOCC2)c(C)c1,8%,i,i,-18%,14%
O=C(N/N=C\c1ccc(-c2ccc([N+](=O)[O-])cc2)o1)C1COc2ccccc2O1 (stereo not given),?,?,i,8%,21µM*
CO/N=C\CC(=O)Nc1ccc(Cl)cc1Cl,7%,5.8µM*,?,7.3µM*,16µM*
Cc1ccc(C[n+]2cc(-c3ccc(Cl)cc3)n3c2CCC3)cc1,4.6µM*,?,6.5µM*,2%,11%
COc1ccc2cc(C(C)C(=O)N3CCC(C)CC3)ccc2c1 (stereo not given),-13%,?,21µM*,?,?
N#Cc1nc(-c2cccc3ccccc23)oc1NCCN1CCOCC1,16%,i,i,?,16µM*
Cc1ccc(NC(=O)c2ccncc2)cc1S(=O)(=O)N(C)C,15%,i,i,-4%,1%
COc1ccc(-c2cc(C(F)(F)F)n3nc(C(=O)Nc4c(C)n(C)n(-c5ccccc5)c4=O)cc3n2)cc1,-15%,i,?,20%,18µM*
CCN1C(=O)[C@H]2[C@@H](c3ccc(OC)cc3)N[C@]3(CCCN(CC4CCCCC4)C3=O)[C@H]2C1=O,·,i,i,·,·
Cc1ccc2occ(CC(=O)Nc3ccc(S(=O)(=O)N4CCCC(C)C4)cc3)c2c1 (stereo not given),·,i,i,·,·
Cc1ccc(Cl)cc1NC(=O)CSc1nc2ccccc2c2nc(-c3ccccc3)nn12,·,i,i,·,·
O=C(CSCc1ccccc1Br)N/N=C/c1ccc(OCC(=O)N2CCCCC2)cc1,26µM*,i,i,·,1%
COc1cc(OC)cc(C(=O)c2c(C)c(C#N)c3ccccn23)c1,-15%,?,5.2µM*,10µM*,?
CCOC(=O)C1=C(C)NC(=O)NC1c1ccc(N2CCC(c3ccccc3)=N2)cc1 (stereo not given),17%,i,i,23µM*,?
CC(=O)Nc1ccc(/C=C2\C=C(C(O)c3ccc(NC(C)=O)cc3)c3ccccc32)cc1 (stereo not given),·,i,i,·,·
